Screening data from PubChem.
Only some compounds are listed: those with a hit (about 4.7% of all), similar ones and a draw of the others.
TRHR PAM: allosteric enhancers of human TRH receptor. P34981. TRHR cells, fluo-8 calcium fluorescence, EC20 TRH enhancement. enhancement, % at 2 µM. 360,000 tested, 0.66% active. AID 493056; in the data active = enhancement above about 30%; note: 0% is about no effect
Target sequence (P34981 whole entry, looked up): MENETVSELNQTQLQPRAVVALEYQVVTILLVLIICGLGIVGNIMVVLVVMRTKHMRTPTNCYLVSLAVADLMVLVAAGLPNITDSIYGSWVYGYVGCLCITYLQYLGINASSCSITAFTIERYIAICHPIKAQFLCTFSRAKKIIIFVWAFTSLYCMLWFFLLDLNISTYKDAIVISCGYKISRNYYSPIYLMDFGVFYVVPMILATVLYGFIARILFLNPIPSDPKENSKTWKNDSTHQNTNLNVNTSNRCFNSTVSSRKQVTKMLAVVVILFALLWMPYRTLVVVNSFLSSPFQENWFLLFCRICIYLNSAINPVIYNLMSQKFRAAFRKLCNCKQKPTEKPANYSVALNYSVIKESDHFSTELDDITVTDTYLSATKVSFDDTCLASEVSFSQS
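Enhancer read-out: after compound pinning and an initial kinetic agonist-mode read, an EC20 of TRH (10 nM final) was injected and fluo-8 calcium signal (Ex 480/Em 530) followed at 1 s/cycle for 100 cycles in TRHR-expressing cells.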
D1 PAM: potentiators of human D1 dopamine receptor. HEK293 TREx D1 cells, calcium flux, dopamine EC20 potentiation. potentiation, % at 10 µM. 360,000 tested, 0.036% active; in the data active = potentiation above about 30%; note: 0% is about no effect
D1 agonist: human D1 receptor agonism; P21728; HEK293 T-REx D1 cells, calcium flux, agonist mode; activation, % at 2 µM; 360,000 tested, 1% active; note: 0% is about no effect
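Tetracycline-induced HEK293 TREx D1 cells, force-coupled to calcium signalling, were dye-loaded with a no-wash calcium kit. Compound was pin-added after a 10 s baseline. Fluorescence was read kinetically at 1 cycle/s for 180 s, with calcium rises flagged as agonism.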
TRHR ag: agonists of human TRH receptor; 360,000 tested, 0.18% active; AID 493084; TRHR cells, calcium flux fluo-8, FDSS agonist mode; activation, % at 2 µM; P34981; note: 0% is about no effect
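TRHR-expressing cells, plated overnight in medium with 10% serum, were loaded with fluo-8 calcium dye at room temperature. After a 10 s baseline, library compound was pin-added and calcium release was recorded kinetically (ex 480/em 530) as agonist response.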
D1 antag: blocks dopamine activation of the human D1 receptor. HEK293 TREx D1 cells, calcium flux, dopamine EC80; stronger effect = lower value. AID 504652. 360,000 tested, 3.2% active. activity change, negative = inhibition, % at 10 µM. P21728; in the data active = activity change below about -30%; note: % is set by controls: 0 for no effect and ±100 for the full control effect
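Calcium flux readout: force-coupled, inducible Hek293 Trex D1 line, cells induced overnight at 30 C with tetracycline, dye-loaded 30–90 min at RT. Antagonism scored against EC80 dopamine challenge given 180 s after compound.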
Active calls of the source: *; . = not tested or not shown. Cut-off read from the data, not from the text of the source, unless noted: active = activation above about 30%; inactive = the rest.

SMILES	TRHR PAM	D1 PAM	D1 agonist	TRHR ag	D1 antag
OCCOCCNc1ncnc2c1cnn2-c1ccccc1	23.4	-9.2	-0.2	0.2	-45.0*
CCN1CCc2c(sc(-n3cccc3)c2C(C)NC(=O)Nc2ccc(Br)cc2)C1 (stereo not given)	7.8	-1.6	10.7	4.1	9.5
O=C(CSc1nc2ccccc2c(=O)n1-c1ccc(F)cc1)Nc1ccc(Cl)c(S(=O)(=O)N2CCOCC2)c1	3.0	-4.0	6.3	1.8	-51.6*
CSc1nsc(/C=C/Nc2cccc(Cl)c2)c1C#N	-3.1	-8.4	7.2	1.9	-33.2*
Cc1ccc(S(=O)(=O)Nc2cccc3c2CCCC3)cc1	15.0	-2.5	6.5	-0.9	-31.9*
CCOC(=O)/C(=N/Nc1ccc(OC)cc1)N1CCCc2ccccc21	-3.1	-3.4	0.5	-0.9	-41.8*
N#Cc1ccc(OC(=O)c2cc(-c3ccc4c(c3)OCCO4)on2)cc1	6.3	0.5	33.4*	-1.2	-8.2
COc1ccc(/C(O)=C/c2nc3ccc(C(=O)NCCc4cccc(C)c4)cc3[nH]c2=O)cc1OC	4.2	-2.0	71.1*	22.0	-3.4
CNC(=O)c1ccccc1NC(=O)c1c(O)c2c([nH]c1=O)CCCC2	1.4	-5.7	1.4	-0.5	15.1
CC(NC(=O)c1cc2cc(Br)ccc2oc1=N)c1ccccc1 (stereo not given)	-5.7	4.6	1.5	-0.4	-52.8*
CCCCOc1ccc(C2=NC(c3ccncc3)=Nc3ccc(OCC)cc3N2)cc1	0.4	-1.2	-0.4	-2.3	9.3
CCOC(=O)c1sc(Nc2cccc(C)c2C)nc1C	7.9	2.9	31.2*	-0.3	18.5
COc1ccc(CCC(=O)NC2CC(=O)N(c3ccc(F)cc3)C2)cc1 (stereo not given)	4.8	1.0	-2.1	0.6	.
COc1cc(-c2cc(OC)c3c(C)oc(C)c3c(=O)c2)ccc1OC(=O)c1ccccc1C	-1.7	-0.2	10.2	1.1	-6.1
COc1ccc2c(c1)C(C)=CC(C)(C)N2S(=O)(=O)c1ccc(NC(C)=O)cc1	4.3	-1.2	10.7	3.2	0.9
Cc1cccc2c1-c1sc(C(=O)N3CCN(c4ccc(F)cc4)CC3)cc1CO2	0.3	-1.7	1.3	-0.2	10.1
CN(C)CCNC(=O)Cc1ccc(NC(=O)N2CCCCc3ccccc32)cc1	0.1	-0.1	3.4	0.3	-8.3
C/C(=N\NC(=O)c1ccco1)c1ccc(-c2ccccc2)cc1	9.0	-4.4	2.2	-0.3	-0.8
O=C(NCCCN1CCCCC1)c1ccc(CS(=O)c2ccc(F)cc2)o1 (stereo not given)	1.3	-8.7	3.0	0.3	19.0
CC(C)CN1C(=O)NC2(CCCc3ccccc32)C1=O (stereo not given)	-0.8	11.2	0.5	-1.0	-80.0*
CCc1nnc(NC(=O)CSc2ncnc3c2oc2ccccc23)s1	6.7	-0.3	1.6	0.3	3.1
O=C(CCN1CCN(Cc2ccccc2)CC1)NNC(=O)Nc1cccc(Cl)c1	-1.4	-5.4	2.1	1.3	-14.6
CC(=O)N1CCN(Cc2ccc(Br)s2)CC1	30.3*	1.8	2.9	0.5	8.3
COCCNC(=O)c1ccc(NS(=O)(=O)c2ccc3[nH]c(=O)[nH]c3c2)cc1	4.4	-1.5	2.9	0.4	0.3
CCCn1nc([N+](=O)[O-])c(C(C#N)c2nc3ccccc3o2)c(Cl)c1=O (stereo not given)	0.3	-4.2	-1.3	-0.5	4.3
SMILES	TRHR PAM	D1 PAM	D1 agonist	TRHR ag	D1 antag
COc1ccc(OC)c(NC(=O)COC(=O)c2ccc(-n3cnnn3)cc2)c1	-1.6	-1.1	1.7	0.1	0.3
Cc1cc(F)ccc1NC(=O)C1CCCN(S(=O)(=O)c2ccc3c(c2)CCCC(=O)N3)C1 (stereo not given)	16.0	-0.2	-0.2	1.3	-15.0
COc1ccc(C)cc1NC(=O)C(Sc1nnnn1C)c1ccccc1 (stereo not given)	-6.5	0.3	0.2	0.2	5.1
O=C(COC(=O)[C@H](Cc1ccccc1)NC(=O)c1cccs1)NC1CCCCC1	1.6	-7.3	13.2	-0.9	-42.8*
CC(=O)c1[nH]c(C)c(C(=O)NCc2ccc(Cl)cc2)c1C	-3.1	-1.2	38.8*	-0.7	2.3
O=C(CSc1nnc(N2CCCC2)n1-c1ccccc1Cl)N1CCN(c2ccccn2)CC1	3.8	-3.3	-1.3	-1.1	-52.3*
O=C(COC(=O)/C=C/c1ccccc1Cl)NC(=O)NCc1ccccc1	-2.2	7.9	31.8*	0.8	-10.6
Cc1ccc(N(C)C(=O)c2cnc(N3CCOCC3)c3ccccc23)cc1C	3.6	-1.0	0.3	-0.2	-36.7*
O=C(Nc1ccc(OC(F)(F)F)cc1)N1CCN(c2ccnc3cc(Cl)ccc23)CC1	4.1	-12.4	10.2	0.2	-40.5*
COC(=O)C1=C(C)N(Cc2ccco2)C(=O)N[C@H]1c1ccccc1	0.1	1.4	-0.7	-0.4	-48.7*
CNS(=O)(=O)c1cccc(C(=O)OCC(=O)c2cc(C)n(CC3CCCO3)c2C)c1 (stereo not given)	-1.5	1.0	11.5	0.5	-12.5
CCc1sc(C(=O)NCCc2ccc(S(N)(=O)=O)cc2)cc1Br	-4.0	-2.3	-0.7	-0.1	-30.3*
O=C(NCc1ccc(Cl)cc1)c1ccc(OCC2CCCO2)cc1 (stereo not given)	-4.7	-4.7	3.7	-0.1	-14.0
COc1ccc(NC(=O)Cn2ncc(Cl)c(Cl)c2=O)cc1S(=O)(=O)N1CCOCC1	0.2	-12.1	0.0	-1.6	-40.4*
COc1ccc(CCC(=O)N2CCc3c([nH]c4ccccc34)C2c2ccc(F)cc2)cc1 (stereo not given)	4.3	-3.5	4.8	0.4	-4.9
CCNc1nc(N2CCOCC2)nc(N(c2ccccc2)c2ccccc2)n1	36.8*	-8.2	-0.4	-1.1	15.2
O=C(Nc1nnc(S(=O)(=O)N2CCc3ccccc32)s1)c1ccccc1	12.0	-0.8	0.0	0.1	7.8
Cc1cc2c(s1)c1cnn(Cc3cccc(C)c3F)c(=O)c1n2C	0.6	-0.9	4.6	1.9	3.9
CC(C)(Oc1ccc(Cl)cc1)C(=O)Nc1ccc(-c2nc3ncccc3o2)cc1	0.5	4.5	-1.7	-0.1	9.0
O=C(O)COn1c(-c2ccccc2)nc2ccc(Cl)cc21	-4.2	-4.2	0.8	0.2	-8.2
CSc1ccc(C2C(C(=O)c3ccco3)=C(O)C(=O)N2c2nnc(SC)s2)cc1 (stereo not given)	7.5	0.0	31.3*	18.3	-11.0
N#CCC(N)=C(C#N)C#N	-8.2	7.5	80.2*	38.3*	8.9
COc1cccc(C2CC(=O)Nc3cc(OC)c(OC)c(OC)c32)c1OC(C)C (stereo not given)	-4.1	-4.2	1.4	0.5	5.9
Clc1ccc2c(c1)C(N1CCNCC1)Cc1ccccc1S2 (stereo not given)	2.2	-28.1	9.5	2.1	-86.4*
COc1ccc(-n2c(SCC(=O)c3ccccc3)nc3c([nH]c4ccccc43)c2=O)cc1	-2.9	1.6	-0.1	0.5	2.3
